Assay results as given in PMC4336329 (PLoS ONE, 2015).
Hit rate of the full screen: of about 310,000 compounds, about 14,000 (4.5%) showed an effect of 50% or more. Effects have a minus sign here. The list comes from a sample in which strong results are over-represented; it also holds similar structures and randomly drawn compounds.

molecular target: human ether-à-go-go-related gene (hERG) potassium channel (human, UniProt Q12809); assay: primary screen, population patch clamp on CHO cells stably expressing hERG; higher = less effect of the substance
Sequence (Q12809 whole entry, looked up): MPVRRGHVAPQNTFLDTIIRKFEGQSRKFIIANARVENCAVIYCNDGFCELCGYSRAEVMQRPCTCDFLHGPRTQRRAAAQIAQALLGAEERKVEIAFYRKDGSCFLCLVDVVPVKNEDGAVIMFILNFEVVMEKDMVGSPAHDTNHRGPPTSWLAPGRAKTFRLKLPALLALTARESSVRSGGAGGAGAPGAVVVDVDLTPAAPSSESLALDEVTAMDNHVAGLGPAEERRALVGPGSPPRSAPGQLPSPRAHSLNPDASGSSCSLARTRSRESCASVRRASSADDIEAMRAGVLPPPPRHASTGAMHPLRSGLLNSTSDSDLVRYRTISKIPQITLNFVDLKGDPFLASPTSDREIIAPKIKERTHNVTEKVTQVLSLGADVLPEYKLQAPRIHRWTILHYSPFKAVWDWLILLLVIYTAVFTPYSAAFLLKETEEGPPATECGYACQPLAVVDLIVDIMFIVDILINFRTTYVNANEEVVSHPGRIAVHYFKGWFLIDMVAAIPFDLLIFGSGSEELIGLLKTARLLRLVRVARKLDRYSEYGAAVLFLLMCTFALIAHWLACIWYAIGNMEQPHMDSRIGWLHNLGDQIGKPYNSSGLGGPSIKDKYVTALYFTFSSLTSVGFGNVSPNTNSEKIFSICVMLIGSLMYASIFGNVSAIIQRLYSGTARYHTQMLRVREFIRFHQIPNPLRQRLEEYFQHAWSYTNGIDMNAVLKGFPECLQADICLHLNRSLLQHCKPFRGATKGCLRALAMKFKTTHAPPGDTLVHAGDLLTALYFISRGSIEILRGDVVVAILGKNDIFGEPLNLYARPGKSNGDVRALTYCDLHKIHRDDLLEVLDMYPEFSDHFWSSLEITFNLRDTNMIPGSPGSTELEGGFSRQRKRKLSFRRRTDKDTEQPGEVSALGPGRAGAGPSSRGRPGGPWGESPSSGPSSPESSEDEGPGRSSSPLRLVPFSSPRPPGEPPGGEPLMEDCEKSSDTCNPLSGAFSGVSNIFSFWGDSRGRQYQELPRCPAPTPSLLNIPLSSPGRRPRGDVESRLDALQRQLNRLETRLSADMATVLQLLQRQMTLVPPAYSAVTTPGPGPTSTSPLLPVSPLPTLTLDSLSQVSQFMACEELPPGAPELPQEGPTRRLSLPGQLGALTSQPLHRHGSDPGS
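Note: peak tail current of the secondary pulse compared with the same well before compound.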

SMILES	hERG current change (%, negative = inhibition) at 10uM
CCCn1c(C2CC(=O)N(c3ccc(C)cc3)C2)nc2ccccc21 (centres unmarked)	-52.9%
O=C(CSc1ccc2nnc(-c3ccncc3)n2n1)Nc1ccc2c(c1)OCCO2	10.9%
CC(C)CCn1cnc2c(cnn2-c2ccc(F)cc2)c1=O	-3.95%
CC1=C/C(=N\NC(=O)c2ccc(O)cc2)CC1	20.8%
CCOc1ccc(Nc2nc(N)c([N+](=O)[O-])c(N3CCN(CC)CC3)n2)cc1	-62.6%
Cc1cccn2c(=O)c3cc(C(=O)N(C)C)n(C)c3nc12	2.7%
O=c1[nH]c(/C=C\c2ccccc2F)nc(O)c1[N+](=O)[O-]	17.5%
CNC(=S)SCCOc1ccccc1	-4.52%
CC1(c2nnc(-c3ccc(Cl)cc3)o2)CC(c2c(Cl)cccc2Cl)=NO1 (centres unmarked)	1.13%
O=C(Nc1ccccc1)C1CC(=O)n2ncnc2N1 (centres unmarked)	6.48%
Cc1ccc(Cn2ccc(NC(=O)c3cc(CC(C)C)on3)n2)cc1	-8.08%
CCn1c(Cc2ccccc2)nnc1SCC(=O)Nc1ccc(N2CCOCC2)c(Cl)c1	-5.94%
Cc1ccc(SC(C)c2nc(-c3ccncc3)no2)cc1 (centres unmarked)	-24.3%
CN(CC(=O)NCc1ccc(F)cc1)S(=O)(=O)c1cccc2nsnc12	-21.1%
Cc1[nH]c2ccccc2c1/C=N/NC(=O)CNC(=O)Cc1ccccc1	15.5%
Cc1ccc(Nc2nc(COC(=O)C3CC3)cs2)cc1	-13.1%
O=C(CN1CCOCC1)Nc1c(Cl)cc(Cl)cc1Cl	-2.17%
O=C1CCN(S(=O)(=O)c2cc(C(F)(F)F)ccc2Cl)CC1	-1.34%
O=C(NNC(=O)C1CCN(Cc2ccccc2)CC1)c1cccc(Cl)c1	-14%
CCN(CCNC(=O)CN1CCN(Cc2ccc(Cl)cc2)C1=O)c1ccccc1	-52%
CCCCNc1c(-c2ccc(-c3ccc(C(C)=O)cc3)c(OC)c2)nc2cnccn12.O=C(O)C(F)(F)F	-52.3%

SMILES	hERG current change (%, negative = inhibition) at 10uM
CN1CCN(c2nc(Nc3ccc(F)cc3)nc(Nc3ccc(F)cc3)n2)CC1	-60.5%
COc1cc(O)c(C(CC(=O)N2CCCC2)c2ccc3c(c2)OCO3)c(OC)c1 (centres unmarked)	6.4%
CCOc1ncccc1C(=O)Nc1ccc(S(=O)(=O)Nc2nc(C)cc(C)n2)cc1	2.16%
CCOc1ccc(C(=O)CCC(=O)N(CC)CC(=O)NCc2cccs2)cc1	-19.9%
Cc1c(CNCCc2ccccc2)c(C(=O)O)c(C)n1-c1ccccc1	12.1%
O=C(NCCCN1CCN(CCCNC(=O)c2ccccc2F)CC1)c1ccccc1F	-53%
CCOc1ccc(CCNC(=O)COC(=O)c2ccc(OC)c(OC)c2OC)cc1OCC	12.2%
COc1cc(OC)c(OC)cc1CN(C)CCc1ccccn1.O=C(O)C(=O)O	-11.2%
O=C(NCCc1nc2ccccc2[nH]1)/C(=C/c1ccc2c(c1)OCO2)NC(=O)c1ccc(Cl)cc1Cl	-76.3%
COc1ccc(CNC(=O)C[C@H]2C(=O)N(c3ccccc3)C[C@@H]2Cc2ccccc2)cc1	-49.4%
CC(C)(O)C#Cc1ccc(CN2CCN(Cc3ccsc3)C(CCO)C2)cc1 (centres unmarked)	-21.6%
NC(=O)c1ccc(NC(=O)COC(=O)CNC(=O)c2sc3ccccc3c2Cl)cc1	-12.8%
C/C=C(\C)C(=O)NCCN1C2=NC[C@H](Cc3ccc(O)cc3)N2C[C@@H]1Cc1ccc(OC)cc1	-2.89%
CCCN1CCc2c(sc(NC(=O)CCS(=O)(=O)c3ccccc3)c2C(=O)OC)C1.Cl	-67%
CCc1cccc(CC)c1NC(=O)C1CN(S(=O)(=O)c2ccccc2)CCN1S(=O)(=O)c1ccccc1 (centres unmarked)	9.16%
COc1ccccc1CNC(=O)C1(C)Oc2cccnc2NC1=O (centres unmarked)	9.69%
CCN(CC)C(=O)c1cccc(NC(=O)c2ccc3c(=O)n4c(nc3c2)CCC4)c1	-10.7%
COc1cc(NS(C)(=O)=O)c(OC)cc1NC(=O)c1ccccc1	-9.96%
CCN(CC)S(=O)(=O)c1cccc(NC(=O)c2ccc(Br)cc2)c1	4.07%
Cc1ccc(Cl)cc1NC(=O)COC(=O)C1CCCCC1	7.48%
